From PubChem
Shown are actives, neighbours in structure and some others; about 2.8% of the full set was active somewhere.
ATXN2 expr inh: reduces ATXN2 reporter expression in HEK-293 cells; HEK-293 ATXN2-luciferase reporter, luminescence, 24 h; Potency, µM (titrated, usually from 57 µM), for the others: at the highest dose activity change, negative = inhibition, hits mostly inhibitors; 360,000 tested, 0.72% active; note: potency is the fitted concentration of half-maximal effect; % is set by controls: 0 for no effect and ±100 for the full control effect; nearly all actives have a fitted effect of over 55% in size
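qHTS (up to 57 uM final) was run with 24 h compound exposure of reporter cells at 37 °C. Each well was multiplexed: SteadyGlo luminescence measured ATXN2-luciferase expression after a fluorogenic Gly-Phe-AFC viability readout (25 uM final).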
HepG2 viability: counter-screen for TGF-b inhibitors: cytotoxicity in HepG2 cells. HepG2 CAGA-GFP viability, ATP luminescence, 18 h. Potency, µM (top dose mostly 46.1 µM), for the others: at the top dose activity change, negative = cytotoxicity, hits mostly cytotoxic. 410,000 tested, 0.76% active; note: potency is the fitted concentration of half-maximal effect
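CellTiter-Glo luminescence gave cytotoxicity after 18 hours at 37 degrees C. The cells were HepG2 CAGA-GFP in 1% FBS DMEM, stimulated with 500 pg/mL TGF-beta after compound addition. %Activity was normalised to no-cell wells (complete cell-killing) and DMSO (no toxicity), and curves were fitted and classified.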
TGFb SMAD3 inh: TGF-b pathway inhibition; Potency, µM (titrated, usually from 46.1 µM), for inactives: top-dose activity, negative = inhibition, actives largely listed as inhibitors; HepG2 CAGA-GFP TGF-b/SMAD3 reporter, GFP fluorescence, 18 h; TGF-beta stimulated, 500 pg/mL final; 410,000 tested, 1.2% active; note: potency is the fitted concentration of half-maximal effect; % is set by controls: 0 for no effect and ±100 for the full control effect; nearly all actives have a fitted effect of over 65% in size
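TGF-beta reporter screen: HEPG2 CAGA-GFP, 1% FBS, 500 pg/mL TGF-beta final, 18 h; per-cell GFP summed per well; curves fitted and categorized by class.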
Six1-Eya2 inh: inhibitors of human Six1/Eya2 interaction. AlphaScreen GST-Six1/His-Eya2 binding, biochemical; stronger effect = lower value. 360,000 tested, 0.56% active. activity change, % (concentration not given with the values). Q15475+O00167; in the data active = activity change below about -65%; inconclusive = mostly about -30% to -63%; note: % is set by controls: 0 for no effect and ±100 for the full control effect
Target sequence (O00167 whole entry, looked up): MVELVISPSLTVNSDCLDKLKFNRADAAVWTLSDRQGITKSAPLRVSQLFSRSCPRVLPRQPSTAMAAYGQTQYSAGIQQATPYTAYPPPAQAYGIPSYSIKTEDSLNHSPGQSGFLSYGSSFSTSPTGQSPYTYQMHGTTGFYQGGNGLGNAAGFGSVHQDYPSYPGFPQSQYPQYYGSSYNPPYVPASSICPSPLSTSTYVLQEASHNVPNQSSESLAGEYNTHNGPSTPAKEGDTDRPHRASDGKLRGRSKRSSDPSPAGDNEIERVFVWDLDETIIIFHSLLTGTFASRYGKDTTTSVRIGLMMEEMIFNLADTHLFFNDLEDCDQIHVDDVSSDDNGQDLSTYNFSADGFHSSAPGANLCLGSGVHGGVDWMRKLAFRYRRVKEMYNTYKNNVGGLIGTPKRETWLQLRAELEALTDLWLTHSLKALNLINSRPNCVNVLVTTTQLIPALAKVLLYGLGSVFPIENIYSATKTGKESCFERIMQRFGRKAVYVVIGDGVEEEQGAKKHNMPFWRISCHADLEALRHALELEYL
Target sequence (Q15475 whole entry, looked up): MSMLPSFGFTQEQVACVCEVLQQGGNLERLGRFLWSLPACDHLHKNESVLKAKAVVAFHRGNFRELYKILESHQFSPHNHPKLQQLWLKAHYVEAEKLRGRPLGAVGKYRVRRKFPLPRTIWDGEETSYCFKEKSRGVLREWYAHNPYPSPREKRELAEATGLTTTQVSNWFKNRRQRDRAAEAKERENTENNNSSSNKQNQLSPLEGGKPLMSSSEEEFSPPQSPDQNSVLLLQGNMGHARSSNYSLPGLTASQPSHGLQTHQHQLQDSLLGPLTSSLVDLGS
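GST-Six1 + His-Eya2 (5X stock: 250/500 nM); Tris pH 8.0, 300 mM NaCl, 0.05% BSA, 0.02% Tween 20; GSH donor/Ni acceptor beads; 1 h 37 °C dark; AlphaScreen readout.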
CtBP-E1A blk: inhibitors of CtBP/E1A interaction. AlphaScreen GST-E1A/His-CtBP binding, 1536-well; stronger effect = lower value. activity change, % (concentration not given with the values). 340,000 tested, 0.49% active; in the data active = activity change below about -65%; inconclusive = mostly about -30% to -63%; note: % is set by controls: 0 for no effect and ±100 for the full control effect
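Steps: dispense buffer (Tris pH 8.0, NaCl 300 mM, TCEP 1 mM, BSA, Tween 20); add 5X protein mix (GST-E1A, His-CtBP, 125 nM each); pin 23 nL compound; 2 h at 37 °C, dark; add 5X beads (50 ug/mL); 1 h; read.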
S2 tox: viability counter-screen for ATXN expression inhibitors | S2 cells (HEK-293 line with an ATXN2-luciferase reporter) viability, CellTiter-Fluor protease fluorescence, 24 h | Potency, µM (highest dose often 56.7 µM), most hits filed as cytotoxic | 400,000 tested, 0.49% active | AID 651635; note: potency is the fitted concentration of half-maximal effect; nearly all actives have a fitted effect of over 40% in size
Starred values were filed as active, the others as inactive; i = inactive; ? = inconclusive; . = not tested or not shown; ! = a repeat was not active. Unless noted, calls come from the whole dose curve; as a rule, active = well fitted curve in the direction sought with a large enough effect; inconclusive = small, poorly fitted or top-dose-only effect, or another doubt; inactive = no such curve, though single readings can be large; an effect the other way counts as inactive or inconclusive.

SMILES	ATXN2 expr inh	HepG2 viability	TGFb SMAD3 inh	Six1-Eya2 inh	CtBP-E1A blk	S2 tox
COc1ccc(CN(C)C[C@@H]2OCCCC[C@H](C)Oc3ccc(NC(=O)Nc4ccc(F)cc4)cc3C(=O)N([C@H](C)CO)C[C@H]2C)cc1	?	25.1µM*	?	-11.0	-3.6	17.8µM*
COCC1CCCN(Cc2ccc3c(c2)CN(C(=O)c2sc(C)nc2C)CCO3)C1 (configuration not stated)	.	.	.	.	.	i
O=C(NCC1Cc2cccc(-c3ccccn3)c2O1)c1cnn2cccnc12 (configuration not stated)	.	.	.	.	.	i
C=CS(=O)(=O)N(Cc1ccccc1Br)[C@H](CO)CC(C)C	?	-46.9%	?	-12.0	-10.9	31.6µM*
COc1ccc(CNc2ncc(-c3ccc(F)cc3)n2C)c2ccccc12	2µM*	-43.0%	?	-16.1	-20.8	i
CCC1C(=O)NCCN1Cc1ccc2c(c1)CN(Cc1cc(OC)c3c(c1)OCO3)CCO2 (configuration not stated)	.	.	.	.	.	i
CCOC(=O)N1CCN(S(=O)(=O)c2ccc(C(=O)NNc3nc4c(C)cccc4s3)cc2)CC1	?	-31.0%	?	-13.6	-0.8	i
Cc1cc(N2CCN(C)CC2)ccc1NC(=O)c1ccc(-c2ccc(Cl)cc2)o1	?	11.2µM*	?	-19.9	?	i
Cn1nnnc1Sc1ncnc2scc(-c3ccc(C#N)cc3)c12	10µM*	-122.8%	?	.	.	10µM*
COc1cc2[nH]c(=S)nc(NCc3ccccc3)c2cc1OC	12.0%	-18.8%	-6.6%	-78.5*	-81.5*	i
COc1cc2ncnc(Nc3cccc(Br)c3)c2cc1OC	-26.9%	.	.	.	.	.
CCOc1cc(/C=C2\SC(=N)N(c3nccs3)C2=O)ccc1OCCN1CCOCC1	22.4µM*	-24.5%	0.0%	?	?	?
COc1ccc(C2c3[nH]c4ccc(OC)cc4c3CCN2C(=O)Nc2ccccc2)cc1 (configuration not stated)	-23.5%	-23.3%	8.91µM*	.	.	?
Cc1cccc(NC(=O)CCC(=O)N/N=C/c2cc([N+](=O)[O-])ccc2O)c1	?	-6.1%	-18.8%	-78.8*	-89.8*	i
COc1cc(/C=C(\C#N)C(=O)NC2CCCCC2C)ccc1OS(=O)(=O)c1ccc(C)cc1 (configuration not stated)	-11.7%	-82.5%	20µM*	8.7	0.5	i
COc1cccc(C(=O)NNC2=C(C(=O)C(F)(F)F)CCC2)c1	-31.9%	3.98µM*	?	7.4	-1.1	i
S=c1nc(NCc2cccc(Cl)c2)c2ccccc2[nH]1	4.5%	-16.7%	-16.3%	-0.8	1.4	i
Cc1nc2cc(NC(=O)[C@@H]3C[C@@H](Sc4ccccn4)CN3Cc3ccc(F)cc3F)ccc2s1	.	.	.	.	.	i
CSc1cccc(CN2CCC(CO)(Cc3cccc(C(F)(F)F)c3)CC2)c1	?	-109.5%	?	-7.9	-1.5	?
CC(=O)N(C)C1(c2ccccc2)CCN(CCC[C@]2(c3ccc(Cl)c(Cl)c3)CCCN(C(=O)c3ccccc3)C2)CC1	21.7µM*	.	.	.	.	.
COCCCNc1nc(N)c([N+](=O)[O-])c(Nc2cc(OC)ccc2OC)n1	-11.0%	-14.8%	?	-3.4	-14.6	i
Cc1ccc(C(=O)N/C(=C\c2ccc(Cl)cc2)C(=O)NC2CCCCC2)cc1	.	1.8%	-11.8%	.	.	.
COc1ccc(Nc2ncc(C(=O)Nc3ccc(F)cc3F)c3ccccc23)cc1	-19.7%	-35.3%	12.6µM*	.	.	?
O=C(CC(c1cccs1)N1Cc2ccccc2C1=O)Nc1ccc(Cl)cc1 (configuration not stated)	.	-50.7%	?	.	.	.
Cc1nc(C)c(C(=O)N2CCc3c(cnc(C)c3CNC(=O)c3cncs3)C2)s1	.	.	.	.	.	i
SMILES	ATXN2 expr inh	HepG2 viability	TGFb SMAD3 inh	Six1-Eya2 inh	CtBP-E1A blk	S2 tox
Cn1nnnc1Sc1ncnc2scc(-c3ccc(-c4ccccc4)cc3)c12	?	-54.3%	?	.	.	?
CCCNc1nc(NCc2ccccc2OC)c2cnn(C)c2n1	-15.7%	-26.0%	0.2%	.	.	i
CN(C)c1ccc(CNc2ncc(Br)cc2Br)cc1	31.9%	-40.1%	-2.6%	-65.9*	?	i
CC(=O)N[C@@H](C)c1nc2ccccc2n1CCCN1CCN(c2nc(-c3ccc(C)cc3)cs2)CC1	?	-11.0%	8.91µM*	-11.6	-5.4	?
CNS(=O)(=O)c1cccc(C(=O)OCC(=O)c2ccc3c(c2)OCCO3)c1	17.8µM*	-1.3%	-5.3%	-3.1	-0.6	i
Cc1ccc2nc(-c3ccc(Cl)cc3)c(Cc3cccc(Cl)c3)n2c1	?	.	.	-7.6	-0.3	28.2µM*
COc1cc(OC)c2ccc(=O)oc2c1C(CCN1CCCC1)c1ccc2c(c1)OCO2 (configuration not stated)	4.9%	-14.0%	-7.2%	-4.4	-0.6	14.1µM*
CCc1ccc(NC(=O)CSc2nc3n[nH]c(C)c3c(=N)n2-c2ccccc2C)cc1	-27.7%	15.8µM*	?	.	.	?
C/C(=N\NC(=O)c1ccccc1NC(=O)c1ccc(Cl)cc1)c1ccncc1	.	1.26µM*	3.7%	-18.9	-19.0	i
NC(N)=N/N=C/c1ccc(OCc2ccccc2Cl)cc1	14.1µM*	-96.1%	?	-13.4	-1.0	28.2µM*
Cc1cc(OCC(=O)Nc2sc3c(c2C(N)=O)CCCC3)ccc1C(C)C	4.6%	0.3%	-0.2%	.	.	i
Cc1ccc(-c2nnc(NC(=O)c3ccc([N+](=O)[O-])o3)o2)c(C)c1	?	-6.1%	-19.4%	-6.6	4.6	?
Oc1ccc(Cl)cc1C1C=C(c2ccc3c(c2)OCO3)NC(c2ccc(C(F)(F)F)cc2)N1 (configuration not stated)	.	-91.8%	15.8µM*	.	.	.
Clc1ccc2nnnc(-c3ccccc3)c2c1	15µM*	31.2%	?	-11.8	-22.9	?
C=C(c1nc2ccccc2s1)C1Cc2cccc3c2N(CCC3)C1 (configuration not stated)	.	7.08µM*	3.98µM*	.	.	.
CC1=NCCN1S(=O)(=O)c1ccccc1[N+](=O)[O-]	.	3.4%	-9.2%	-93.1*	.	i
COc1cccc(-c2csc3ncnc(Sc4nnnn4C)c23)c1	?	9.6%	?	.	.	?
COc1ccc(OC)c(CNC(=O)NCc2noc3ccc(C)cc23)c1	-4.4%	5.9%	-34.7%	.	.	i
